Data reported in paper PMC11006913.
Substitutions are numbered along the chain they refer to.

Assays:
Test in all cases: PBM; 200 nM protein, PBS
Conditions in all cases: dsDNA, one strand shown
HOXB9 [1] = target: HOXB9 (Homo sapiens, UniProt P17482 171-250, T197M)
SIX6 [2] = target: T1, SIX6 (Homo sapiens, UniProt O95475 114-200, L167I)
T1 sequence: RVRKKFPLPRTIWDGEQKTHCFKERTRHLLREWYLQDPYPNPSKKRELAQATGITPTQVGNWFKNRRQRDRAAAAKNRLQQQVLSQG

SIX6 [3] = target: T2, SIX6 (Homo sapiens, UniProt O95475 114-200, L143V)
T2 sequence: T1 sequence with L30V, I54L

SIX6 [4] = target: T3, SIX6 (Homo sapiens, UniProt O95475 114-200, H141N)
T3 sequence: T1 sequence with H28N, I54L

SIX6 [5] = target: T4, SIX6 (Homo sapiens, UniProt O95475 114-200, T165P)
T4 sequence: T1 sequence with T52P, I54L

SIX6 [6] = target: T5, SIX6 (Homo sapiens, UniProt O95475 114-200, L167M)
T5 sequence: T1 sequence with I54M

SIX6 [7] = target: T6, SIX6 (Homo sapiens, UniProt O95475 114-200, L143M)
T6 sequence: T1 sequence with L30M, I54L

SIX6 [8] = target: T7, SIX6 (Homo sapiens, UniProt O95475 114-200, L143I)
T7 sequence: T1 sequence with L30I, I54L

SIX6 [9] = target: T8, SIX6 (Homo sapiens, UniProt O95475 114-200, T165G)
T8 sequence: T1 sequence with T52G, I54L

HOXB9 [10] = target: HOXB9 (Homo sapiens, UniProt P17482 171-250)
Chain of HOXB9 (Homo sapiens, UniProt P17482 171-250) (P17482 171-250): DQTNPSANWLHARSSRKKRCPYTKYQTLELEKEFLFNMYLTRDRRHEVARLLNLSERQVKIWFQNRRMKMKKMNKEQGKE

SIX6 [11] = target: T9, SIX6 (Homo sapiens, UniProt O95475 114-200, T139Q)
T9 sequence: T1 sequence with T26Q, I54L

SIX6 [12] = target: T10, SIX6 (Homo sapiens, UniProt O95475 114-200, T165A)
T10 sequence: T1 sequence with T52A, I54L

SIX6 [13] = target: T11, SIX6 (Homo sapiens, UniProt O95475 114-200, L167V)
T11 sequence: T1 sequence with I54V

SIX6 [14] = target: T12, SIX6 (Homo sapiens, UniProt O95475 114-200)
T12 sequence: T1 sequence with I54L

SIX6 [15] = target: T13, SIX6 (Homo sapiens, UniProt O95475 114-200, T165I)
T13 sequence: T1 sequence with T52I, I54L

HOXB9 [16] = target: HOXB9 (Homo sapiens, UniProt P17482 171-250, R186Q)
Chain of HOXB9 (Homo sapiens, UniProt P17482 171-250, R186Q) (P17482 171-250 R186Q): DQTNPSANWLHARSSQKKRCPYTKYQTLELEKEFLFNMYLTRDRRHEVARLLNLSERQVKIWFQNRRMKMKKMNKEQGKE

HOXA4 [17] = target: HOXA4 (Homo sapiens, UniProt Q00056 201-287, W262R)
Chain of HOXA4 (Homo sapiens, UniProt Q00056 201-287, W262R) (Q00056 201-287 W262R): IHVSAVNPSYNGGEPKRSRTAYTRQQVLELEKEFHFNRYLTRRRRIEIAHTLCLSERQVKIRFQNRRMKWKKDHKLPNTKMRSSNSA

HOXC9 [18] = target: HOXC9 (Homo sapiens, UniProt P31274 178-260, K195R)
Chain of HOXC9 (Homo sapiens, UniProt P31274 178-260, K195R) (P31274 178-260 K195R): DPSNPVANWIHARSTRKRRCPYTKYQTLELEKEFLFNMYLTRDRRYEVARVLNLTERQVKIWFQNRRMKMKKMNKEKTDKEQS

HOXC10 [19] = target: HOXC10 (Homo sapiens, UniProt Q9NYD6 254-340)
Chain of HOXC10 (Homo sapiens, UniProt Q9NYD6 254-340) (Q9NYD6 254-340): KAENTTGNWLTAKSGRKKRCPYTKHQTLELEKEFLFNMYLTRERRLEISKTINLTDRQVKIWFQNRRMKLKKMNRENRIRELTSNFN

VENTX = target: T14, VENTX (Homo sapiens, UniProt O95231 78-163, Y115F)
T14 sequence: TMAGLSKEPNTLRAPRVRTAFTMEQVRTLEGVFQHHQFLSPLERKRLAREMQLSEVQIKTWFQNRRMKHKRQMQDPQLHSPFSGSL

HOXA2 [20] = target: HOXA2 (Homo sapiens, UniProt O43364 129-215, R185T)
Chain of HOXA2 (Homo sapiens, UniProt O43364 129-215, R185T) (O43364 129-215 R185T): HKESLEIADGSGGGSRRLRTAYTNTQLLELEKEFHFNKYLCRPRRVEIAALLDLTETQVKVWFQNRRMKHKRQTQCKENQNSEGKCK

HOXA4 [21] = target: HOXA4 (Homo sapiens, UniProt Q00056 201-287, R217L)
Chain of HOXA4 (Homo sapiens, UniProt Q00056 201-287, R217L) (Q00056 201-287 R217L): as the sequence (Q00056 201-287 W262R) above, with R17L, R62W counted along it

HOXC9 [22] = target: HOXC9 (Homo sapiens, UniProt P31274 178-260)
Chain of HOXC9 (Homo sapiens, UniProt P31274 178-260) (P31274 178-260): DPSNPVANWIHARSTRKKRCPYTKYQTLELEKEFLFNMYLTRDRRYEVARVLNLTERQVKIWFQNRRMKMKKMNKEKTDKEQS

PITX2 = PITX2 (Homo sapiens, UniProt Q99697 72-157)
HOXC9 [23] = target: HOXC9 (Homo sapiens, UniProt P31274 178-260, R193K)
Chain of HOXC9 (Homo sapiens, UniProt P31274 178-260, R193K) (P31274 178-260 R193K): as the sequence (P31274 178-260) above, with R16K counted along it

HOXA2 [24] = target: HOXA2 (Homo sapiens, UniProt O43364 129-215, R185K)
Chain of HOXA2 (Homo sapiens, UniProt O43364 129-215, R185K) (O43364 129-215 R185K): as the sequence (O43364 129-215 R185T) above, with T57K counted along it

HOXA4 [25] = target: HOXA4 (Homo sapiens, UniProt Q00056 201-287)
Chain of HOXA4 (Homo sapiens, UniProt Q00056 201-287) (Q00056 201-287): as the sequence (Q00056 201-287 W262R) above, with R62W counted along it

HOXC10 [26] = target: HOXC10 (Homo sapiens, UniProt Q9NYD6 254-340, K271E)
Chain of HOXC10 (Homo sapiens, UniProt Q9NYD6 254-340, K271E) (Q9NYD6 254-340 K271E): as the sequence (Q9NYD6 254-340) above, with K18E counted along it

HOXC9 [27] = target: HOXC9 (Homo sapiens, UniProt P31274 178-260, R222W)
Chain of HOXC9 (Homo sapiens, UniProt P31274 178-260, R222W) (P31274 178-260 R222W): as the sequence (P31274 178-260) above, with R45W counted along it

HOXA2 [28] = target: HOXA2 (Homo sapiens, UniProt O43364 129-215, Y150S)
Chain of HOXA2 (Homo sapiens, UniProt O43364 129-215, Y150S) (O43364 129-215 Y150S): as the sequence (O43364 129-215 R185T) above, with Y22S, T57R counted along it

HOXA4 [29] = target: HOXA4 (Homo sapiens, UniProt Q00056 201-287, W262F)
Chain of HOXA4 (Homo sapiens, UniProt Q00056 201-287, W262F) (Q00056 201-287 W262F): as the sequence (Q00056 201-287 W262R) above, with R62F counted along it

HOXA2 [30] = target: HOXA2 (Homo sapiens, UniProt O43364 129-215)
Chain of HOXA2 (Homo sapiens, UniProt O43364 129-215) (O43364 129-215): as the sequence (O43364 129-215 R185T) above, with T57R counted along it

Chain of HOXB9 (Homo sapiens, UniProt P17482 171-250, T197M) (P17482 171-250 T197M): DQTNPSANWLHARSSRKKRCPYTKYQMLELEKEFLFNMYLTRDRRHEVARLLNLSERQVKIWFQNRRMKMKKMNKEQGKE

Question: Which results are given for CAGCTGCG?
Answer: binding signal (HOXB9 [1]): 8.53 upbm affinity estimate (log intensity, higher = more binding, comparable within an allelic series); binding signal (SIX6 [2]): 9.16 upbm affinity estimate (log intensity, higher = more binding, comparable within an allelic series); binding signal (SIX6 [3]): 9.03 upbm affinity estimate (log intensity, higher = more binding, comparable within an allelic series); binding signal (SIX6 [4]): 9.09 upbm affinity estimate (log intensity, higher = more binding, comparable within an allelic series); binding signal (SIX6 [5]): 9 upbm affinity estimate (log intensity, higher = more binding, comparable within an allelic series); binding signal (SIX6 [6]): 9.04 upbm affinity estimate (log intensity, higher = more binding, comparable within an allelic series); binding signal (SIX6 [7]): 9.22 upbm affinity estimate (log intensity, higher = more binding, comparable within an allelic series); binding signal (SIX6 [8]): 9.01 upbm affinity estimate (log intensity, higher = more binding, comparable within an allelic series); binding signal (SIX6 [9]): 9.19 upbm affinity estimate (log intensity, higher = more binding, comparable within an allelic series); binding signal (HOXB9 [10]): 8.16 upbm affinity estimate (log intensity, higher = more binding, comparable within an allelic series); binding signal (SIX6 [11]): 9.25 upbm affinity estimate (log intensity, higher = more binding, comparable within an allelic series); binding signal (SIX6 [12]): 9.08 upbm affinity estimate (log intensity, higher = more binding, comparable within an allelic series); binding signal (SIX6 [13]): 9.05 upbm affinity estimate (log intensity, higher = more binding, comparable within an allelic series); binding signal (SIX6 [14]): 9.08 upbm affinity estimate (log intensity, higher = more binding, comparable within an allelic series); binding signal (SIX6 [15]): 9.09 upbm affinity estimate (log intensity, higher = more binding, comparable within an allelic series); binding signal (HOXB9 [16]): 8.31 upbm affinity estimate (log intensity, higher = more binding, comparable within an allelic series)

Question: What does the source list for ATTAACGA?
Answer: binding signal (HOXB9 [1]): 10 upbm affinity estimate (log intensity, higher = more binding, comparable within an allelic series); binding signal (HOXA4 [17]): 10.6 upbm affinity estimate (log intensity, higher = more binding, comparable within an allelic series); binding signal (HOXC9 [18]): 12.6 upbm affinity estimate (log intensity, higher = more binding, comparable within an allelic series); binding signal (HOXC10 [19]): 12.2 upbm affinity estimate (log intensity, higher = more binding, comparable within an allelic series); binding signal (VENTX): 11.5 upbm affinity estimate (log intensity, higher = more binding, comparable within an allelic series); binding signal (HOXA2 [20]): 12.4 upbm affinity estimate (log intensity, higher = more binding, comparable within an allelic series); binding signal (HOXA4 [21]): 12 upbm affinity estimate (log intensity, higher = more binding, comparable within an allelic series); binding signal (HOXC9 [22]): 12.5 upbm affinity estimate (log intensity, higher = more binding, comparable within an allelic series); binding signal (PITX2): 10.7 upbm affinity estimate (log intensity, higher = more binding, comparable within an allelic series); binding signal (HOXC9 [23]): 12.5 upbm affinity estimate (log intensity, higher = more binding, comparable within an allelic series); binding signal (HOXA2 [24]): 13.3 upbm affinity estimate (log intensity, higher = more binding, comparable within an allelic series); binding signal (HOXA4 [25]): 13.6 upbm affinity estimate (log intensity, higher = more binding, comparable within an allelic series); binding signal (HOXC10 [26]): 12.1 upbm affinity estimate (log intensity, higher = more binding, comparable within an allelic series); binding signal (HOXC9 [27]): 10.9 upbm affinity estimate (log intensity, higher = more binding, comparable within an allelic series); binding signal (HOXA2 [28]): 10.9 upbm affinity estimate (log intensity, higher = more binding, comparable within an allelic series); binding signal (HOXA4 [29]): 11.4 upbm affinity estimate (log intensity, higher = more binding, comparable within an allelic series); binding signal (HOXA2 [30]): 12 upbm affinity estimate (log intensity, higher = more binding, comparable within an allelic series)
